The values that follow come from PubChem BioAssay (EPA / NIEHS).

Each structure is given as a SMILES string. Where “and” joins values, the source holds several entries; their conditions need not be identical. Identical values can stand only once. Calls of active or inactive are those of the source. The calls were made as follows: active = hit-call score of the fitted dose curve at least 0.9, where 1 is the maximum; inactive = score below 0.9.

Read-out in this assay: Monokine induced gamma interferon (MIG), CXCL9 (gene 4283)
Kind of assay: BSK_hDFCGF_MIG: BioMAP Diversity Plus: hDFCGF Assay for Monokine induced gamma interferon (MIG) Biomarker Activity (AID 2283063). The following applies: primary human foreskin fibroblasts; actives raise or lower the signal. On the procedure: BSK_hDFCGF is a cell-based, multiplexed-readout assay that uses foreskin fibroblast, a human skin primary cell, with measurements taken at 24 hours after chemical dosing in a 96-well plate.BSK_hDFCGF_MIG is an assay component measured in the BSK_hDFCGF assay. It measures MIG antibody related to regulation of gene expression using ELISA technology.Data from the assay component BSK_hDFCGF_MIG was analyzed into 1 assay endpoint. This assay endpoint, BSK_hDFCGF_MIG, was analyzed with bidirectional fitting relative to DMSO as the negative control and baseline of activity. Using a type of binding reporter, gain or loss-of-signal activity can be used to understand changes in the signaling as they relate to the gene CXCL9. Furthermore, this assay endpoint can be referred to as a primary readout, because this assay has produced multiple assay endpoints where this one serves a signaling function. To generalize the intended target to other relatable targets, this assay endpoint is annotated to the cytokine intended target family, where the subfamily is chemotactic factor.
The levels of cell surface (or secreted, indicated by the prefix "s") biomarker endpoints were measured by ELISA. Overt cytotoxicity to cells in confluent adherent cultures (all systems other than the BT system) was assessed by measuring total protein levels using sulforhodamine B (SRB) staining in parallel cultures at the time of biomarker measurements, indicated as SRB endpoints. For proliferation assays for adherent cell types, individual cell types are cultured at sub-confluence and relative cell numbers quantified by SRB staining at time points optimized for each system (48 h: 3C and CASM3C systems; 72 h: BT and HDF3CGF systems; 96 h: SAg system). SRB was performed by staining cells with 0.1% SRB after fixation with 10% TCA and reading wells at 560 nm.Viability and proliferation of PBMC (T cells) was quantified by Alamar Blue reduction for the SAg and BT systems. For PBMC viability (referred to as PBMC Cytotoxicity within the assay endpoint names), cells were plated (75,000/well in a 96-well plate) and then chemical samples added for 1 h before addition of activators, SEB and TSST-1 (20 ng/mL final concentration each). Cells were incubated for 90 h. Then, Alamar Blue (20 uL/well) (Invitrogen, Cat DAL1100) was added for 6 h, and the plates were read with a fluorescence microplate reader at 546/580 nm (excitation/emission). For PBMC proliferation, cells were plated and activated as above but incubated for only 16 h prior to addition of Alamar Blue. Plates were read after 6 h.
Regarding `O=C(Cl)c1c(Cl)c(Cl)c(C(=O)Cl)c(Cl)c1Cl`, the outcome was inactive.

For the molecule `C=CC(=O)NCOCCCC`, the outcome was inactive. The same measure, in the same setting: under `Oc1ccc(/C=C/c2cc(O)cc(O)c2)cc1` stands “inactive”. Same read-out and setting: under `O=C1CCCCCCCCCCC1` stands “inactive”. Still for that read-out and setting: under `Nc1cccc(N)n1` stands “inactive”. As usually defined, the AC50 is the midpoint of the concentration-response curve, whichever way the signal moves. As for `C=CC(=O)OCC(C)OCC(C)OCC(C)OC(=O)C=C` (stereo not given), the AC50 was 11.3 µM (active). Turning to `CCCCC1C(=O)N(c2ccccc2)N(c2ccccc2)C1=O`, the outcome was inactive. Same read-out and setting: under `C=CC(=O)NC(C)(C)C` stands “inactive”; under `Clc1cc(Cl)c(Cl)c(Cl)c1Cl`, “inactive”. Still for that read-out and setting: under `CC1=CC=C(C(C)C)CC1` stands “inactive”. On the same count and under the same terms, under `COc1ccc(C(=O)c2ccccc2)c(O)c1` stands “inactive”; under `CCCCCCCCC(CO)CCCCCC` (stereo not given), “inactive”. Consider `CC=C(C)C=CC=C(C)C`, for which the outcome was inactive. Still for that read-out and setting: under `CCN1CN(CC)CN(CC)C1` stands “inactive”; under `CC(Cl)COP(=O)(OCC(C)Cl)OCC(C)Cl` (stereo not given), “inactive”; under `Oc1ccccc1Cc1ccccc1O`, “inactive”. Same read-out and setting: under `Nc1ccc(C(=O)O)cc1` stands “inactive”; under `CCOC(=O)/C=C\C(=O)OCC`, “inactive”. As to `CC/C=C\CCOC(=O)c1ccccc1O`, the AC50 was 20 µM (active). With `O=C(Oc1ccccc1)c1ccccc1C(=O)Oc1ccccc1`, the outcome was inactive. Still for that read-out and setting: under `Nc1nc(N)nc(-c2ccccc2)n1` stands “inactive”; under `CCCCCC1=CCCC1=O`, “inactive”; under `O=C(O)C(F)(F)C(F)(F)C(F)(F)C(F)(F)C(=O)O`, “inactive”. As to `O=C1CCCCCCCCCCCN1`, the outcome was inactive. On the same count and under the same terms, under `CC(CCC(=O)O)(c1ccc(O)cc1)c1ccc(O)cc1` stands “inactive”; under `Fc1ccc(Br)cc1`, “inactive”. On the same count and under the same terms, under `CC(C)[N+](C)(CCOC(=O)C1c2ccccc2Oc2ccccc21)C(C)C` stands “inactive”. As for `COc1ccc(C(=O)/C(Br)=C\C(=O)O)cc1`, the AC50 was 28 µM (active) and 31.3 µM (active).

For `CCOC(=O)C1=NOC(c2ccccc2)(c2ccccc2)C1`, the outcome was inactive. With `CC/C=C\C/C=C\C/C=C\CCCCCCCC(=O)OC`, the AC50 is 11.1 µM (active). `C=CCCCCCCCCC=O`: the outcome was inactive. Still for that read-out and setting: under `CCCCCCCCCCCC(C)=O` stands “inactive”; under `CCNc1nc(NC(C)(C)C)nc(OC)n1`, “inactive”. For `c1ccc(Nc2cccc3ccccc23)cc1`, the AC50 was 27.5 µM (active) and 23.4 µM (active). `c1ccc2c(c1)[nH]c1ccccc12`: the outcome was inactive.

In the case of `CC(c1cc(C(C)(C)C)cc(C(C)(C)C)c1O)c1cc(C(C)(C)C)cc(C(C)(C)C)c1O`, the outcome was inactive. Same read-out and setting: under `CCCCCCCO` stands “inactive”; under `CCc1cccc(C)c1N(C(=O)CS(=O)(=O)O)C(C)COC` (stereo not given), “inactive”. On the same count and under the same terms, under `C=C(C)C(=O)OCCCCCCCCCCCC` stands “inactive”; under `CCCCCCOC(=O)CCCCC(=O)OCCCCCC`, “inactive”.
